# Data reported in PubChem BioAssay.
# Assay: probe aEGFR binding to arrayed compounds – biochemical, biotinylated probe, 635/667 nm fluorescence, primary screen (AID 1097);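 also: probe is a biotinylated anti-EGFR antibody binding compounds printed on slides; score combines fluorescence near 667 nm and signal to noise of each spot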
# Conditions: small-molecule microarray, higher = more signal
row,Compound,composite z-score
1,CCOC(=O)[C@H](Cc1ccccc1)NC(=O)CCC1CC(OC(=O)NCc2ccc3c(c2)OCO3)CC2(CCCC(COC(=O)NCc3cccc(C(F)(F)F)c3)O2)O1 (stereo partly specified),0.0293
2,CC(=O)OC[C@H]1O[C@@H](ON=C[C@@H](C)[C@H](OCc2ccccc2)C(C)C)[C@H](OC(C)=O)[C@@H](OC(C)=O)[C@@H]1OC(C)=O,0.0359
3,O=C1[C@H]2[C@H]3[C@H](O)[C@H](O)CC(=NOCc4ccccc4)[C@H]3CC[C@H]2C(=O)N1C[C@@H]1CCCO1,-0.123
4,CO[C@@H]1COC(=O)[C@@H]2CCCN2C(=O)[C@@H](C)COC(=O)[C@H](COCc2ccccc2)NC(=O)CC=C[C@H]1C,-0.198
5,C=C(/C(=C/C[C@H](OC(C)=O)c1ccc(OCCO)cc1)c1cnc2ccccc2c1)C(C)C,-0.204
6,COC(=O)CC=C[C@@H](C)[C@H](OC)c1ccccc1Br,-0.113
7,COc1ccccc1CN1C(=O)c2ccccc2[C@@H](C(=O)NCC(F)(F)F)[C@@H]1c1ccc(CO)cc1,-0.179
8,O=C1[C@H]2[C@H]3[C@H](O)[C@H](O)CC(=NO[C@@H]4O[C@H](CO)[C@@H](O)[C@H](O)[C@H]4O)[C@H]3CC[C@H]2C(=O)N1C1CCCCC1,-0.12
9,CC(C)=CCCC(C)=CCON=C1C[C@@H](O)[C@@H](O)[C@@H]2[C@@H]3C(=O)N(C[C@@H]4CCCO4)C(=O)[C@@H]3CC[C@@H]12,-0.0556
10,C=CC[C@@H]1C=C[C@H](ON=C2c3cc(OC)ccc3O[C@H](c3cccc(OC)c3)[C@H]2O)[C@@H](CO)O1,-0.133
11,CCc1cc2c(nc1CC)CCN(CCC(C)=NOC[C@@H](O)COCc1ccco1)C2,0.441
12,CCN1C(=O)[C@H]2[C@H]3[C@H](O)[C@H](O)CC(=NOC(C)CN4CCCCc5nc(C)c(C)cc54)[C@@H]3CC[C@H]2C1=O (stereo partly specified),0.126
13,COCCOC(=O)N1C(=O)[C@@]2(c3cc(C#CC4(O)CCCCCC4)ccc31)[C@H](c1ccc(OCCO)cc1)N1[C@H](c3ccccc3)[C@H](c3ccccc3)OC(=O)[C@H]1[C@@H]2C(=O)NC[C@H](O)c1ccccc1,-0.0555
14,CC1CC/C=C\[C@H]2OC34C=CCN(C(C)C)C(=O)[C@H]3N(CCCO)C(=O)[C@@H]4C2C(=O)O1 (stereo partly specified),-0.214
15,CCCNC(=O)OC[C@H]1O[C@H](CCON=CC[C@@H]2C=C[C@H](OC(C)=O)[C@@H](COC(C)=O)O2)C=C[C@@H]1Oc1ccc(OC)cc1,0.0486
16,Cc1ccc(S[C@]2(C(=O)O)CC(=O)N(Cc3ccccc3)[C@@H]2c2ccc(CO)cc2I)cc1,-0.261
17,CC(=O)C[C@H](O)[C@@H](NC(=O)OC(C)(C)C)C(C)C,-0.171
18,COC(=O)C1=CCC(c2cccc(Cl)c2)O1 (stereo unspecified),-0.106

row,Compound,composite z-score
1,COCCCNC(=O)[C@@]1(CCS(=O)(=O)c2ccccc2)N=C(c2ccc(OCCCO)cc2)O[C@H]1c1ccccc1,0.592
2,O=C(NN=C1C[C@@H](O)[C@@H](O)[C@@H]2[C@@H]3C(=O)N(c4cccc(Oc5ccccc5)c4)C(=O)[C@@H]3CC[C@@H]12)OCc1ccccc1,-0.124
3,CCOC(=O)NN=C1C[C@@H](O)[C@@H](O)[C@@H]2[C@@H]3C(=O)N(C[C@@H]4CCCO4)C(=O)[C@@H]3CC[C@@H]12,-0.0681
4,COC(=O)c1c(CC[C@@H](CO)NC(=O)N[C@H](Cc2ccccc2)Cn2cc(-c3ccccc3N)nn2)oc(C(C)=O)c1C(=O)OC,0.195
5,CC(CCN1CCc2nc(-c3ccccc3)c(-c3ccccc3)cc2C1)=NOC(C)CN1CCCCc2nc(C)c(C)cc21 (stereo unspecified),-0.0565
6,CCCNC(=O)[C@@H]1c2ccccc2C(=O)N(Cc2ccccc2Cl)[C@H]1c1ccc(CO)cc1,0.116
7,COc1ccc(O[C@H]2C=C[C@@H](c3ccccc3)O[C@@H]2COC(=O)CCC(C)=NOCC[C@@H]2C=C[C@H](OC(C)=O)[C@@H](COC(C)=O)O2)cc1,-0.039
8,CC(C)OC(=O)C=C1C[C@@H](c2ccc(C#N)cc2)O[C@@H](c2ccc(C#N)cc2)O1,0.11
9,CCCC=C(CCC)[C@@H](NC(=O)c1ccc(-c2ccccc2)cc1)c1ccc(C(=O)OC)cc1,-0.022
10,CCCC[C@@H](O)C1=C(C)C[C@H]2C(=O)N(Cc3ccccc3)C(=O)[C@H]2[C@H]1CO,-0.159
11,COCCNC(=O)OCC1CCCC2(CC(OC(=O)NCCc3ccc(F)cc3)CC(CCC(=O)N[C@@H](C)C(=O)OC)O2)O1 (stereo partly specified),0.433
12,C[N+](C)(C)CCCCCCNC(=O)[C@@H]1C[C@@H]2C(=O)N3CCC[C@H]3C(=O)N2[C@@H]1c1cccc(OCCO)c1,-0.0967
13,CC(C)C[C@@H]1NC(=O)[C@H]2C[C@@H](C(=O)O)[C@@H](c3ccc(O)cc3)N2C1=O,0.0577
14,O=C1O[C@@H](c2ccccc2)[C@@H](c2ccccc2)N2[C@@H](c3ccccc3OCCO)[C@]3(C(=O)Nc4ccc(C#CCCO)cc43)[C@@H](C(=O)O)[C@H]12,-0.352
15,CO[C@H]1COC(=O)[C@H](C)COC(=O)CC=C[C@@H](C)[C@H](OC)COC(=O)CC=C[C@@H]1C,-0.0302
16,C=CCC(OC(C)=O)[C@@H]1[C@@H](N(Cc2cc3ccccc3o2)C(=O)Cc2ccc(F)cc2)c2cc(OCCCO)ccc2N1C(=O)Cc1ccc(OC)cc1 (stereo partly specified),-0.131
17,CO[C@@H]1COC(=O)[C@H](C)NC(=O)[C@@H](C)COC(=O)CCC[C@H]1C,0.136
18,CC(C)(C)OC(=O)CC[C@]1(C(N)=O)COC(c2ccc(OCCCO)cc2)=N1,0.34
